From PubChem BioAssay
Inconclusive results are not listed. The source made the active and inactive calls.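 How the source made its calls, unless noted: active means inhibition above the screen-wide mean plus 3 SD, about 51%; inactive means the rest.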

How the values were obtained:
[1] = rapamycin-like changes in RPL19A-GFP expression – cell-based, S. cerevisiae, multiplex flow cytometry, primary screen (AID 1862; in the data active means percent of DMSO control GFP below about 86%;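 further: lower values mimic rapamycin by blocking the RPL19A rise seen in DMSO cells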); settings: S. cerevisiae RPL19A-GFP strain, flow cytometry fluorescence, 3 h; at 10 µM; stronger effect = lower value
[2] = TOR pathway GLN3 branch reporter MEP2-GFP changes – S. cerevisiae, multiplex flow cytometry, primary screen (AID 1867;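 active means GFP response, as percent of the DMSO control, above the screen-wide mean plus 3 SD, about 139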;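 further: median GFP channel fluorescence of barcode-gated MEP2-GFP cells measured by flow cytometry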); settings: S. cerevisiae MEP2-GFP strain, 3 h, at 10 µM, stronger effect = higher value, 100% means same as DMSO wells
[3] = TOR pathway RTG branch CIT2 reporter changes – S. cerevisiae, GFP fusion, multiplex flow cytometry, primary screen (AID 1870;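 active means percent response above a set limit, the screen-wide mean plus 3 SD, cut at about 130% in these data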;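 further: barcoded CIT2-GFP strain pooled with four other GFP strains with rapamycin as positive control; median GFP fluorescence per well over plate mean of DMSO wells so 100% = DMSO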); settings: S. cerevisiae CIT2-GFP expression, 3 h, at 10 µM, stronger effect = higher value
[4] = TOR pathway LAP4-GFP level changes – S. cerevisiae, multiplex flow cytometry, primary screen (AID 1873;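 active means GFP signal, as percent of the solvent control, above the screen mean plus 3 SD, about 149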); settings: S. cerevisiae LAP4-GFP expression, 3 h, at 10 µM, stronger effect = higher value
[5] = yeast AGP1-GFP level changes, GLN3 branch – cell-based, multiplex flow cytometry, S. cerevisiae, primary screen (AID 1887;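 active means GFP signal above the screen-wide mean plus 3 SD, that is over about 124.5% of the solvent control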;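 further: AGP1-GFP fusion strain of S. cerevisiae within a five-strain barcoded multiplex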); settings: 3 h, at 10 µM, stronger effect = higher value
[6] = reduced mouse 2C T cell binding to pMHC/ICAM-1 vesicles – MLPCN validation set, flow cytometry, LFA-1/ICAM-1 modulator project, pilot screen (AID 2523;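 active means response below a set limit, under 55% cells CD8-positive and vesicle-bound, and CD8 cells' 90th-percentile brightness under 279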;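 on vesicle binding response: mean PE anti-B7-1 fluorescence of CD8+ cells relative to row control; 100% = QL9-loaded vesicles with DMSO vehicle in the same plate row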); settings: 2C mouse CD8+ T cells, at 7 µM, stronger effect = lower value; double positive events: measured here: CD8+/vesicle+ event percentage
[7] = biological target: Integrin beta-1 (Homo sapiens) + Integrin alpha-4 (Homo sapiens) (UniProt P13612+P05556); experiment: alpha4beta1 integrin LIBS antibody binding reduction – U937 cells, HUTS-21 mAb, flow cytometry, validation set, VLA-4 allosteric modulator project, pilot screen (AID 2674;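 active means inhibition above 50%, about 3 SD of the validation set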;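 further: antibody binding induced by the VLA-4 ligand LDV present at three times its Kd; 0% = LDV ligand with antibody and no compound and 100% = antibody without LDV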); settings: HUTS-21 LIBS mAb binding, at 6.7 µM, stronger effect = higher value, binding induced by LDV ligand
Integrin beta-1 (Homo sapiens) + Integrin alpha-4 (Homo sapiens), sequence (P05556 whole entry, looked up): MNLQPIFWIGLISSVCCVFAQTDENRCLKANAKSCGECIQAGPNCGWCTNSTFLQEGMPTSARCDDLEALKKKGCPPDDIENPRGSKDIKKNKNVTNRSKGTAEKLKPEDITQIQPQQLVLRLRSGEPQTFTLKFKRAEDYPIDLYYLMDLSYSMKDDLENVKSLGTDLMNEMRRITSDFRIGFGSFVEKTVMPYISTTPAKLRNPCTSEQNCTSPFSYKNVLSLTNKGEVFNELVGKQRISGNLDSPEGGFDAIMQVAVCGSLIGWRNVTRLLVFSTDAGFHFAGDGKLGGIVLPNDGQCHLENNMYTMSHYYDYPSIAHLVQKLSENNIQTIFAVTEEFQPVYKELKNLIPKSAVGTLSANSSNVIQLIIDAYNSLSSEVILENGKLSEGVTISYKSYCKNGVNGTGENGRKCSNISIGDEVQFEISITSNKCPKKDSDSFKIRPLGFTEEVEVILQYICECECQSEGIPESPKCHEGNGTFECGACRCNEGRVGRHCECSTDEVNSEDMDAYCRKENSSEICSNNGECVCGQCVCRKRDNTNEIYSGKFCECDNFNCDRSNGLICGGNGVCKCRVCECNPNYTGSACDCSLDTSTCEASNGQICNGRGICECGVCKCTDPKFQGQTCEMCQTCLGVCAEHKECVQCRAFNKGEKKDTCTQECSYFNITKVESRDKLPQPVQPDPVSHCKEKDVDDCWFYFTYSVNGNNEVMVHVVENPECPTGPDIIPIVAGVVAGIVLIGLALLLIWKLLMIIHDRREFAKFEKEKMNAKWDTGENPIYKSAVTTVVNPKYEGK
Integrin beta-1 (Homo sapiens) + Integrin alpha-4 (Homo sapiens), sequence (P13612 whole entry, looked up): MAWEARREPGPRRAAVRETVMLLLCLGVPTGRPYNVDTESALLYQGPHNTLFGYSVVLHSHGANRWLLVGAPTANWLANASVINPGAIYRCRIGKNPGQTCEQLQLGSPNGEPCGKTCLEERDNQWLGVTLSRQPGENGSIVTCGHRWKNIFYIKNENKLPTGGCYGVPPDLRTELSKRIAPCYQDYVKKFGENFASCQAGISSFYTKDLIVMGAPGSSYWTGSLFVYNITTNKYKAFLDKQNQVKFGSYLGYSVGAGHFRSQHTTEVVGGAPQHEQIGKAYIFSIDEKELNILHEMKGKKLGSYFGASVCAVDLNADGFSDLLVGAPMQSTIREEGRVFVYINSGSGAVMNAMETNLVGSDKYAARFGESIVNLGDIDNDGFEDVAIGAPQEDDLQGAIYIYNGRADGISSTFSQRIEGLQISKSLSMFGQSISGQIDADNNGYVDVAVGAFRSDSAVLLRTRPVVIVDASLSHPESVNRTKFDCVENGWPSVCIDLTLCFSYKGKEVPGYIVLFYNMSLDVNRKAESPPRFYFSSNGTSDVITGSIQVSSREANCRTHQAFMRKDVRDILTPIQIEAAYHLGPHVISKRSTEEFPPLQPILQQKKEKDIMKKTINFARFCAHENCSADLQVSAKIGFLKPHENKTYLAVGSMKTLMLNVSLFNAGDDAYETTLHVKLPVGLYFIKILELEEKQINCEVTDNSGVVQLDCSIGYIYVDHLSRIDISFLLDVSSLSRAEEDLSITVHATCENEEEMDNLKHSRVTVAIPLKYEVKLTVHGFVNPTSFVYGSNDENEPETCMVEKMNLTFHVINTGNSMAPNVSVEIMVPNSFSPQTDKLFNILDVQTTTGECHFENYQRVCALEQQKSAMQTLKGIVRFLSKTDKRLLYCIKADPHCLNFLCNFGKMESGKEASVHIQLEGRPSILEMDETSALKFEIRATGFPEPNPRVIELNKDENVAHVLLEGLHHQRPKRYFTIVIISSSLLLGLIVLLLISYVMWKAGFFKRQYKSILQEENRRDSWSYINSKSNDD

[8] = calorie-restriction mimetic ROS inhibitors, yeast – validation compound set, pilot screen (AID 2706;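 active means superoxide response below 65% of plate, a cut near 3 SD across the whole screen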;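 further: yeast exposed to compound for one week at 30 degrees C before staining; 100% = mean of all compound wells on the same plate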); settings: S. cerevisiae aging, superoxide DHE fluorescence; at 10 µM; stronger effect = lower value
[9] = biological target: Beta-adrenergic receptor kinase 1 (Homo sapiens) (UniProt P25098); experiment: GRK2 binders displacing RNA aptamer, biochemical, validation, human GRK2, bead flow cytometry (AID 488806;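 active means aptamer binding inhibition above 30%, about 3 SD of noise from non-fluorescent compounds; inactive means inhibition at or below 30%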); settings: bead-bound GRK2, FAM-aptamer displacement, at 10 µM, stronger effect = higher value
Beta-adrenergic receptor kinase 1 (Homo sapiens), sequence (P25098 whole entry, looked up): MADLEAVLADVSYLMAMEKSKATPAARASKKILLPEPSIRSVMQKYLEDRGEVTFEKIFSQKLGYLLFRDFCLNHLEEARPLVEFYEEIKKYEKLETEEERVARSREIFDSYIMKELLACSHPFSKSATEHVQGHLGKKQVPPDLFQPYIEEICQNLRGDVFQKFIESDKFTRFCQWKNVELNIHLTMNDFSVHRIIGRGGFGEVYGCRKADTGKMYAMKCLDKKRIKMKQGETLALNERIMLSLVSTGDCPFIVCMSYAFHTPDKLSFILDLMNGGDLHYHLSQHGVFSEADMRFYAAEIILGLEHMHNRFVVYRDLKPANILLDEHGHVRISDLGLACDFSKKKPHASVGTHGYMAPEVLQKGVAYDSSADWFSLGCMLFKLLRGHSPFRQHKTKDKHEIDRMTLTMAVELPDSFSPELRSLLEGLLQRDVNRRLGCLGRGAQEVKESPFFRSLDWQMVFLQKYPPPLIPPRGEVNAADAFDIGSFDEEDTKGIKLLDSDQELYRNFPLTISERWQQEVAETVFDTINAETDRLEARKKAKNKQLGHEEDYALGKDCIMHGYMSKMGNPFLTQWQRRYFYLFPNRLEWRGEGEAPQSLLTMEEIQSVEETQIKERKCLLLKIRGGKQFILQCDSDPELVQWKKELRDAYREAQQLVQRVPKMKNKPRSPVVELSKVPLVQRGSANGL

[10] = biological target: Beta-2 adrenergic receptor (Homo sapiens) (UniProt P07550); experiment: agonist-induced loss of surface beta2AR – cell-based, FAP fluorogen, flow cytometry, validation set, pilot screen (AID 504459;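 active means percent response above 42, roughly 3 SD of non-fluorescent test compounds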;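 further: agonist-driven loss of surface beta2AR via internalization measured by FAP dye flow cytometry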); settings: Am2.2-beta2AR cells, at 10 µM, stronger effect = higher value
Beta-2 adrenergic receptor (Homo sapiens), sequence (P07550 whole entry, looked up): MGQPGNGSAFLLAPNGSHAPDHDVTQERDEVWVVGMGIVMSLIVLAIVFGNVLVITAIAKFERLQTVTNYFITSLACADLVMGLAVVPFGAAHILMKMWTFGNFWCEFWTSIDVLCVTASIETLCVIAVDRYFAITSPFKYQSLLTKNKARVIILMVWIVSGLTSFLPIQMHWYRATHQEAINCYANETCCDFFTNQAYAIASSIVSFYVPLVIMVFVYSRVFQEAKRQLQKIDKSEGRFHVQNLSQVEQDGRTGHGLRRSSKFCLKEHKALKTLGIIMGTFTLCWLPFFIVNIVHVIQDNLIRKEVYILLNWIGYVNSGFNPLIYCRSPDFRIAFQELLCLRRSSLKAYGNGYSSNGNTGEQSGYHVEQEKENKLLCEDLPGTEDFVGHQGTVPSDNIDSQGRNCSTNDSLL

[11] = biological target: AP-2 complex subunit beta (Homo sapiens) (UniProt P63010); experiment: beta-arrestin/AP2 interaction blockers – biochemical, validation set, GST-AP2 beads, flow cytometry, pilot screen (AID 504541;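 active means inhibition above 54%, about 3 SD of non-fluorescent compounds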;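 further: AP2 carries R879A mutation and is captured from E. coli lysate; bead-bound FITC arrestin peptide fluorescence measuring arrestin peptide binding to AP2; 0% = DMSO wells and 100% = excess unlabeled arrestin peptide control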); settings: FITC arrestin peptide, at 10 µM, stronger effect = higher value, AP2 beta2 appendage fragment, R879A mutant
AP-2 complex subunit beta (Homo sapiens), sequence (P63010 whole entry, looked up, the tested form may be a part, one chain of several): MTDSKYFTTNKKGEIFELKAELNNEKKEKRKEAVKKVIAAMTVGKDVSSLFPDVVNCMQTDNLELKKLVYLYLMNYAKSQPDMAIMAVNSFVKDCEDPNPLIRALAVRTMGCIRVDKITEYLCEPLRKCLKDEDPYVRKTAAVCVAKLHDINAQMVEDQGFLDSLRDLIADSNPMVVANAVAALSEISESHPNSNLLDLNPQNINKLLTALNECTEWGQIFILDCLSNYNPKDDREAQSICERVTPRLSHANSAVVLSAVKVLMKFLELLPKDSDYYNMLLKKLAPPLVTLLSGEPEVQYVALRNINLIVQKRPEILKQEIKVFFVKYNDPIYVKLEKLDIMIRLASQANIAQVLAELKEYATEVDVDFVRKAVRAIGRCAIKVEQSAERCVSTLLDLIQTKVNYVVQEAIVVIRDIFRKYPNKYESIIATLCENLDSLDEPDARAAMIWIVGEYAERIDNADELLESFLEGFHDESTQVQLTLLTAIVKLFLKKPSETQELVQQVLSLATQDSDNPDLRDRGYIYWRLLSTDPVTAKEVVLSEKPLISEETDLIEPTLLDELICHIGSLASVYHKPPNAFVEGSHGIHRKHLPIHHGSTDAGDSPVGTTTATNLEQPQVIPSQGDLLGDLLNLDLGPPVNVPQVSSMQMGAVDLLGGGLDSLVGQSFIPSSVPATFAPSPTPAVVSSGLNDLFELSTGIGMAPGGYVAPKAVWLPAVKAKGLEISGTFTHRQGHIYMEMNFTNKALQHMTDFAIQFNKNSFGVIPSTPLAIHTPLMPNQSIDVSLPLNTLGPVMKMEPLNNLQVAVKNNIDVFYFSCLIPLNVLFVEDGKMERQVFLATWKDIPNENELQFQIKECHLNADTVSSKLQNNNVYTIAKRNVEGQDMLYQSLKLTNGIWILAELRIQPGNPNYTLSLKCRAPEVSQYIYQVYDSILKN

[12] = cytosolic pH regulators acting via V-ATPase – S. cerevisiae, pHLuorin, HTS validation (AID 504600; in the data active means response above about 15%;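 further: plate controls were DMSO for no effect and reference compound for full effect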); settings: V-ATPase proton transport, at 10 µM, stronger effect = higher value
[13] = test system: anti-desmoglein-3 scFv antibody binding to human DSG3; experiment: blockers of pathogenic pemphigus antibody–desmoglein-3 binding – biochemical, validation compound set, bead-based, flow cytometry, pilot screen (AID 588368;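 active means binding below the plate cutoff, the plate median minus 3 SD, with a reading above zero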;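 further: signal is the median channel fluorescence of bead-bound GFP antibody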); settings: Protein G beads, DSG3-Fc, scFv-GFP binding, at 10 µM, stronger effect = lower value
[14] = Nile Red efflux blockade in pump-expressing yeast – validation compound set, multiplex, phenotypic, pilot screen (AID 588506;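 active means efflux inhibition above 0.42, the validation set average plus 4 SD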;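 further: Nile Red retained in cells so higher fluorescence means more efflux inhibition; 0 = negative control wells and 1 = enniatin B 25 µM full block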); settings: S. cerevisiae pump-expressing triplex, Nile Red efflux flow cytometry; at 10 µM; stronger effect = higher value; the pumps come from Candida albicans
[15] = biological target: ATP-binding cassette sub-family B member 6 (Homo sapiens) (UniProt Q9NP58); experiment: blockers of ABCB6-driven porphyrin uptake – K562-ABCB6 cells, flow cytometry, validation set, pilot screen (AID 588550); settings: K562-ABCB6 porphyrin accumulation, 1 h, at 10 µM, stronger effect = higher value;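 further: 0% = DMSO wells and 100% = benzethonium chloride 70 µM positive control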
ATP-binding cassette sub-family B member 6 (Homo sapiens), sequence (Q9NP58 whole entry, looked up): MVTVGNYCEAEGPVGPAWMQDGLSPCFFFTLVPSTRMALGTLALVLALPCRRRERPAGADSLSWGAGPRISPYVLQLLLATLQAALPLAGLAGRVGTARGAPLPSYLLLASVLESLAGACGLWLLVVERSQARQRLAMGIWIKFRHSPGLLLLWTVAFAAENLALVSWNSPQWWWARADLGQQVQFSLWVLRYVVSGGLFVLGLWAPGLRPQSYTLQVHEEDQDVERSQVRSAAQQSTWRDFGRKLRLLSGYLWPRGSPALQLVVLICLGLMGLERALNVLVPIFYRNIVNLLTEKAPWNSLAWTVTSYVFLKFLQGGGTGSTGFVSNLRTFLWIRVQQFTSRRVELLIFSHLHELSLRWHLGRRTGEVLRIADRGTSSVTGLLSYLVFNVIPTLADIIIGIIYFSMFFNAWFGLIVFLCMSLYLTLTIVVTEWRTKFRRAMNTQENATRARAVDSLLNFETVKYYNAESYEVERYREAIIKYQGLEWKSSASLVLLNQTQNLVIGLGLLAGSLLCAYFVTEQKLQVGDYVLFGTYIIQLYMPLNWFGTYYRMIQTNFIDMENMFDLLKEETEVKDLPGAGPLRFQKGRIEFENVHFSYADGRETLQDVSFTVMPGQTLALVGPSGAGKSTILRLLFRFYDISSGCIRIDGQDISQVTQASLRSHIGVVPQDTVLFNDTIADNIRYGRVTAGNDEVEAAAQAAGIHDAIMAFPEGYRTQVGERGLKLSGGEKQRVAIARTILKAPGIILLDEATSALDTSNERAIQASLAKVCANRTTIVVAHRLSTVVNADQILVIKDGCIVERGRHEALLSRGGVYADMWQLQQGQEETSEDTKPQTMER

[16] = AML differentiation inducers, ER-HoxA9 marrow cells – cell-based, GFP/MAC1 double positive, flow cytometry, validation set, primary screen (AID 588685;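 active means differentiation response of at least 50%, scaled between solvent and reference control, from cells with both markers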;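 further: compound exposure lasts four days before antibody staining and flow analysis; 0% = DMSO wells and 100% = 5 µM fulvestrant positive control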); settings: stronger effect = higher value, normalized: vehicle 0, fulvestrant 100

O=c1c(C(c2ccccc2)c2c(O)sc3ccccc3c2=O)c(O)sc2ccccc12
inactive: percent of DMSO control GFP [1] 93.8% | GFP response vs DMSO [2] 97.6% | percent response of DMSO control [3] 91.8% | GFP response vs DMSO [4] 112% | GFP response, % of DMSO [5] 113% | vesicle binding response [6] 187% | inhibition [7] 15.9% | superoxide response (% of plate) [8] 90.1% | aptamer binding inhibition [9] 1% | response [10] -1.18% | inhibition [11] -1.26% | response [12] 0.43% | binding (% of control) [13] 107% | efflux inhibition (fraction of control) [14] -0.13 | inhibition [15] -30% | differentiation response [16] 37.4%
71.3%: double positive events [6]

O=C(O)c1ccc(C(=O)C(=O)c2ccccc2)cc1
65.4%: double positive events [6]
inactive: percent of DMSO control GFP [1] 104% | GFP response vs DMSO [2] 98.3% | percent response of DMSO control [3] 109% | GFP response vs DMSO [4] 101% | GFP response, % of DMSO [5] 102% | vesicle binding response [6] 304% | inhibition [7] -17.1% | superoxide response (% of plate) [8] 110% | aptamer binding inhibition [9] 3% | response [10] 4.67% | inhibition [11] 1.48% | response [12] 0.41% | binding (% of control) [13] 96.6% | efflux inhibition (fraction of control) [14] -0.01 | inhibition [15] -10% | differentiation response [16] -6.6%

O=C(c1ccco1)N(CCC(c1ccccc1)c1ccco1)Cc1ccco1 (stereo not drawn)
80%: double positive events [6]
inactive: percent of DMSO control GFP [1] 103% | GFP response vs DMSO [2] 95.2% | percent response of DMSO control [3] 106% | GFP response vs DMSO [4] 99.9% | GFP response, % of DMSO [5] 104% | vesicle binding response [6] 8050% | inhibition [7] -1.79% | superoxide response (% of plate) [8] 104% | aptamer binding inhibition [9] 5% | response [10] 6.76% | inhibition [11] 3.27% | response [12] -0.61% | binding (% of control) [13] 99.7% | efflux inhibition (fraction of control) [14] 0.15 | inhibition [15] -3% | differentiation response [16] -13.6%

CC(C)Oc1ccc2c(=O)c(-c3ccccc3)coc2c1
inactive: percent of DMSO control GFP [1] 86.5% | GFP response vs DMSO [2] 101% | percent response of DMSO control [3] 106% | GFP response vs DMSO [4] 83.1% | GFP response, % of DMSO [5] 94% | vesicle binding response [6] 209% | inhibition [7] -7.12% | superoxide response (% of plate) [8] 94.6% | aptamer binding inhibition [9] 0% | response [10] 1.13% | inhibition [11] 2.38% | response [12] 1.01% | binding (% of control) [13] 101% | efflux inhibition (fraction of control) [14] -0.53 | inhibition [15] 13% | differentiation response [16] -5.73%
66.7%: double positive events [6]

CC(C)C[C@H]1C(=O)N2CCC[C@H]2[C@]2(O)O[C@](NC(=O)[C@@H]3C=C4c5cccc6[nH]c(Br)c(c56)CC4N(C)C3)(C(C)C)C(=O)N12 (stereo partly drawn)
active: efflux inhibition (fraction of control) [14] 0.58
49.2%: double positive events [6]
inactive: percent of DMSO control GFP [1] 106% | GFP response vs DMSO [2] 105% | percent response of DMSO control [3] 99.7% | GFP response vs DMSO [4] 102% | GFP response, % of DMSO [5] 104% | vesicle binding response [6] 107% | inhibition [7] -7.79% | superoxide response (% of plate) [8] 97.8% | aptamer binding inhibition [9] 0% | response [10] -5.85% | inhibition [11] -3.14% | response [12] 3.49% | binding (% of control) [13] 99.8% | inhibition [15] -91% | differentiation response [16] 1.28%

CCC(=O)c1ccc(OCc2ccc(C(=O)OC)cc2)cc1
inactive: percent of DMSO control GFP [1] 104% | GFP response vs DMSO [2] 104% | percent response of DMSO control [3] 106% | GFP response vs DMSO [4] 112% | GFP response, % of DMSO [5] 98.6% | vesicle binding response [6] 127% | inhibition [7] 4.27% | superoxide response (% of plate) [8] 90.3% | aptamer binding inhibition [9] -1% | response [10] 4.9% | inhibition [11] 10.4% | binding (% of control) [13] 96.4% | efflux inhibition (fraction of control) [14] -0.045 | inhibition [15] 10% | differentiation response [16] -23.6%
54.8%: double positive events [6]
active: response [12] 23.8%

COc1cc(/C=C/C(=O)O)cc(S(=O)(=O)NCCCO)c1OC
59.6%: double positive events [6]
inactive: percent of DMSO control GFP [1] 97.3% | GFP response vs DMSO [2] 98.5% | percent response of DMSO control [3] 91% | GFP response vs DMSO [4] 116% | GFP response, % of DMSO [5] 105% | vesicle binding response [6] 157% | inhibition [7] 6.4% | superoxide response (% of plate) [8] 95.1% | aptamer binding inhibition [9] 5% | response [10] 8.94% | inhibition [11] -5.7% | response [12] -0.12% | binding (% of control) [13] 96.6% | efflux inhibition (fraction of control) [14] -0.13 | inhibition [15] 5% | differentiation response [16] -15.2%

COc1ccc(CCN(C)Cc2nc(Cc3ccc(OC)c(OC)c3)no2)cc1OC
62.5%: double positive events [6]
inactive: percent of DMSO control GFP [1] 100% | GFP response vs DMSO [2] 105% | percent response of DMSO control [3] 102% | GFP response vs DMSO [4] 109% | GFP response, % of DMSO [5] 108% | vesicle binding response [6] 222% | inhibition [7] 15.1% | superoxide response (% of plate) [8] 92.6% | aptamer binding inhibition [9] 1% | response [10] -13.9% | inhibition [11] 2.64% | response [12] 8.73% | binding (% of control) [13] 98.8% | efflux inhibition (fraction of control) [14] 0 | inhibition [15] 1% | differentiation response [16] 29.5%

COC(=O)c1cc(Br)c(=O)n(CCc2ccc(O)cc2)c1
inactive: percent of DMSO control GFP [1] 95.2% | GFP response vs DMSO [2] 109% | percent response of DMSO control [3] 93.9% | GFP response vs DMSO [4] 123% | GFP response, % of DMSO [5] 99.7% | vesicle binding response [6] 234% | inhibition [7] 6.4% | superoxide response (% of plate) [8] 103% | aptamer binding inhibition [9] 5% | response [10] -13.9% | inhibition [11] 4.99% | response [12] -0.03% | binding (% of control) [13] 96.8% | efflux inhibition (fraction of control) [14] -0.17 | inhibition [15] 8% | differentiation response [16] -10.4%
57.8%: double positive events [6]
